The record followed here is PubChem BioAssay (NCATS).

The test system of one test is W2. Nature of the test: qHTS profiling for inhibitors of Plasmodium falciparum proliferation (AID 504749). Note: nearly all actives have a fitted effect of over 60% in size. As to conditions: P. falciparum in erythrocytes, SYBR Green DNA, 72 h; series mostly up to 28.7 µM. In short, it runs like this: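 SYBR Green fluorescence of parasite DNA, read after lysis and overnight dark incubation, measured growth over 72 h in erythrocyte culture at 0.3% parasitemia and 2.5% hematocrit. Data normalised to DMSO and 0.29 uM artemisinin, with plate-drift correction.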

The next test concerns HEK293. Put plainly: Cytotoxic Profiling of Annotated Libraries Using Quantitative High-Throughput Screening (AID 1296008). For max response: % is set by controls: 0 for no effect and ±100 for the full control effect. Note: nearly all actives have a fitted effect of over 60% in size. The following applies: Five cell lines viability, CellTiter-Glo ATP luminescence, 48-72 h; max response: stronger effect = lower value. The method, boiled down: (§1)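 Cytotoxicity was measured as CellTiter-Glo ATP luminescence, read after 10 min at room temperature. Compound treatment of the cells lasted 48 or 72 hr at 37 degrees Celsius in a qHTS format.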
(In general: In ATP-based viability assays light output follows the ATP content of the culture.)

Test [1] concerns HaCat. Described as above. As to conditions: Five cell lines viability, CellTiter-Glo ATP luminescence, 48-72 h; max response: stronger effect = lower value. In short, it runs like this: as §1
A further test concerns KB-3-1. The test is described as above. The following applies: Five cell lines viability, CellTiter-Glo ATP luminescence, 48-72 h; max response: stronger effect = lower value. In short, it runs like this:
as §1

For test [2], the system named is NIH3T3. Described as above. The following applies: Five cell lines viability, CellTiter-Glo ATP luminescence, 48-72 h; max response: stronger effect = lower value. In short, it runs like this:
as §1

For the next test, the system named is MCC-13. Put plainly: qHTS assay to identify novel small-molecules to repurpose for Merkel cell carcinoma treatment (AID 1296009). Note: nearly all actives have a fitted effect of over 60% in size. The following applies: MCC and control cell lines, CellTiter-Glo viability, 72 h; series mostly up to 46 µM. In short, it runs like this:
(§2)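 Cell viability, measured as CellTiter-Glo luminescence, was normalized between DMSO and no-cell wells. The cells had been exposed to 8- or 11-point compound dilutions for 72 hr at 37 degree celsius.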

A further test concerns MCC-26. The test is described as above. The following applies: MCC and control cell lines, CellTiter-Glo viability, 72 h; series mostly up to 46 µM. The method, boiled down: as §2
The test system of the next test is MKL-1. The test is described as above. As to conditions: MCC and control cell lines, CellTiter-Glo viability, 72 h; series mostly up to 46 µM. In short, it runs like this:
as §2

Another test concerns MKL-2. The test is described as above. As to conditions: MCC and control cell lines, CellTiter-Glo viability, 72 h; series mostly up to 46 µM. In short, it runs like this: as §2
For another test, the system named is WaGa. The test is described as above. The following applies: MCC and control cell lines, CellTiter-Glo viability, 72 h; series mostly up to 46 µM. In short, it runs like this: as §2
A further test concerns CAOV3. Put plainly: Primary qHTS to identify gynecologic anti-cancer compounds using libraries of approved drugs and bioactive compounds (AID 1345084). Note: nearly all actives have a fitted effect of over 55% in size. As to conditions: Gynecologic cancer cell panel viability, ATPlite luminescence, 48 h; series mostly up to 57.5 µM. In short, it runs like this: (§3)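 Five-point cytotoxicity, 48 h drug exposure at 37 C, 5% CO2, on cells seeded 16 h beforehand. ATP content read by ATPlite luminescence.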

For another test, the system named is C33A. Described as above. The following applies: Gynecologic cancer cell panel viability, ATPlite luminescence, 48 h; series mostly up to 57.5 µM. In short, it runs like this: as §3
The subject of the next test is CASKI. Described as above. As to conditions: Gynecologic cancer cell panel viability, ATPlite luminescence, 48 h; series mostly up to 57.5 µM. In short, it runs like this:
as §3

In a further test the test system is Es-2. The test is described as above. As to conditions: Gynecologic cancer cell panel viability, ATPlite luminescence, 48 h; series mostly up to 57.5 µM. The method, boiled down:
as §3

Another test relates to HeLa. The test is described as above. The following applies: Gynecologic cancer cell panel viability, ATPlite luminescence, 48 h; series mostly up to 57.5 µM. In short, it runs like this:
as §3

In the next test the test system is UISO. Nature of the test: qHTS assay to identify novel small-molecules to repurpose for Merkel cell carcinoma treatment (AID 1296009). Note: nearly all actives have a fitted effect of over 60% in size. As to conditions: MCC and control cell lines, CellTiter-Glo viability, 72 h; series mostly up to 46 µM. The method, boiled down:
as §2

In another test the test system is CRL-7250. Nature of the test: Cytotoxic Profiling of Annotated Libraries Using Quantitative High-Throughput Screening (AID 1296008). For max response: % is set by controls: 0 for no effect and ±100 for the full control effect. Note: nearly all actives have a fitted effect of over 60% in size. The following applies: Five cell lines viability, CellTiter-Glo ATP luminescence, 48-72 h; max response: stronger effect = lower value. The method, boiled down:
as §1

Test [3] relates to HACAT. Put plainly: qHTS assay to identify novel small-molecules to repurpose for Merkel cell carcinoma treatment (AID 1296009). Note: nearly all actives have a fitted effect of over 60% in size. As to conditions: MCC and control cell lines, CellTiter-Glo viability, 72 h; at 44.8 µM (top of the series) unless noted. The method, boiled down: as §2
In general terms: Quantitative high-throughput screening tests each substance at several concentrations.

In test [4] the test system is NIH3T3. The description is as above. The following applies: MCC and control cell lines, CellTiter-Glo viability, 72 h; at 44.8 µM (top of the series) unless noted. In short, it runs like this:
as §2

“And” between values parts separate entries of the source, which are not always exact repeats. Equal entries are not always repeated. Results filed as inconclusive are left out. Where a structure was tested more than once in an assay, its records may differ in their call. The source made the active and inactive calls. Calls come from the whole dose curve; as a rule, active = well fitted curve in the direction sought with a large enough effect; inconclusive = small, poorly fitted or top-dose-only effect, or another doubt; inactive = no such curve, though single readings can be large; an effect the other way counts as inactive or inconclusive.
Potency is the fitted concentration of half-maximal effect.

`COc1cc(NCc2ccc3nc(N)nc(N)c3c2C)cc(OC)c1OC`: the Potency is 0.301 µM (active) with W2; 4.18 µM (active) and 53.1 nM (active) in the test on HEK293; 1.06 µM (active) in the test with HaCat [1]; 3.32 µM (active) and 326 nM (active) in the test with KB-3-1; 3.72 µM (active) and 66.8 nM (active) in the test on NIH3T3 [2]; 29.6 µM (active) in the test on MKL-1. Moreover, the Potency was 18.7 µM (active) in the test with MKL-2; 2.96 µM (active) and 94.4 nM (active) with WaGa. Moreover, the Potency result in the test on MCC-13, with MCC-26 and with CAOV3 was “inactive” throughout.
Consider `Cc1ncc([N+](=O)[O-])n1CCO`, for which the Potency result in the test on W2, in the test with C33A, in the test on CAOV3, with CASKI, in the test on Es-2 and with HeLa was “inactive” in each case.
Turning to `O[C@@H](CNC[C@H](O)[C@H]1CCc2cc(F)ccc2O1)[C@@H]1CCc2cc(F)ccc2O1`, the Potency in the test on KB-3-1 was 20.9 µM (active); in the test with MKL-2, 26.4 µM (active); in the test with UISO, 23.7 µM (active). In addition, the Potency result in the test on MCC-13, with MCC-26, in the test on WaGa and in the test with HeLa was “inactive” throughout.
Regarding `CCc1c2c(nc3ccc(OC(=O)N4CCC(N5CCCCC5)CC4)cc13)-c1cc3c(c(=O)n1C2)COC(=O)[C@]3(O)CC`, the Potency in the test with HEK293 is 7.5 µM (active) and 1.05 µM (active); in the test with HaCat [1] it was 23.7 µM (active) and 4.18 µM (active); in the test with NIH3T3 [2] it was 14.8 µM (active); in the test with MCC-26, 16.8 µM (active); with MKL-1 it was 1.88 µM (active) and 1.87 µM (active); with MKL-2, 944 nM (active) and 296 nM (active). Further, the Potency with UISO was 0.833 µM (active); in the test on WaGa, 422 nM (active) and 662 nM (active); in the test on Es-2, 14.1 µM (active). Also, the max response in the test on KB-3-1 was 43.3% (inactive). Moreover, in the test on HeLa, the Potency result is “inactive”.
Consider `CCN(CC)CC#CCOC(=O)C(O)(c1ccccc1)C1CCCCC1` (stereo not drawn), for which the compound was called inactive in the test on CRL-7250, with HaCat [1], with NIH3T3 [2], in the test with HACAT [3] and in the test with NIH3T3 [4]. Moreover, the max response in the test with KB-3-1 is 11.1% (inactive) and 9.45% (inactive). Moreover, the Potency entry with MCC-13, in the test with MCC-26, in the test with MKL-1, with MKL-2, in the test on UISO and with WaGa was “inactive” throughout.
`CCCCCCNC(=O)n1cc(F)c(=O)[nH]c1=O`: the Potency in the test on W2 was 4.78 µM (active); in the test on HEK293 it was 7.5 µM (active) and 13.2 µM (active); with NIH3T3 [2], 1.5 µM (active) and 3.72 µM (active). Further, the max response in the test on HaCat [1] is -37.7% (inactive); in the test with KB-3-1, -8.63% (inactive) and -17% (inactive). Moreover, the Potency entry in the test on MCC-13, with MCC-26, with MKL-1, in the test on MKL-2, in the test with C33A and with CAOV3 was “inactive” in each case. Moreover, the Potency result in the test on CASKI and in the test with HeLa was “inactive” throughout.
With `C[C@@H](NCCCc1cccc(C(F)(F)F)c1)c1cccc2ccccc12`, the Potency in the test with W2 was 1.69 µM (active); in the test with NIH3T3 [2], 18.8 µM (active); in the test with MCC-26, “inactive and 29.9 µM (active)”. In addition, the result with CRL-7250, in the test on NIH3T3 [2] and in the test on NIH3T3 [4] was inactive. Moreover, the max response in the test with HaCat [1] was -15.9% (inactive); in the test with KB-3-1, 5.7% (inactive). The Potency result with MCC-13, with MKL-1, in the test on MKL-2 and in the test with UISO was “inactive” each time.
Turning to `C1CCC(C(CC2CCCCN2)C2CCCCC2)CC1` (stereo not drawn), the Potency in the test on W2 was 1.69 µM (active); in the test with HEK293, 26.4 µM (active); in the test with MKL-1, 6.68 µM (active); with MKL-2, 2.37 µM (active) and 18.7 µM (active); with UISO, 16.8 µM (active) and inactive; with WaGa it was 21.1 µM (active). For the same compound, the Potency was 31.6 µM (active) in the test on C33A, 6.31 µM (active) in the test with CAOV3, 20 µM (active) with CASKI and 28.2 µM (active) in the test on Es-2. Further, the Potency result in the test with MCC-13 is “inactive”.
In the case of `COc1cccc(N(C)C(=S)Oc2ccc3c(c2)CCCC3)n1`, the compound was classed as inactive in the test on CRL-7250, with HaCat [1] and in the test on HACAT [3]. Moreover, the max response in the test on KB-3-1 is -2.71% (inactive) and 6.85% (inactive); in the test on NIH3T3 [2], 2.09% (inactive). The Potency result in the test with MCC-13, with MKL-1, in the test with MKL-2, with UISO, in the test on WaGa and in the test on C33A was “inactive” in each case. Also, the Potency entry in the test on CAOV3, in the test with CASKI, with Es-2 and in the test on HeLa was “inactive” each time.
